# PubChem BioAssay (NCATS)
# A number with no mark means an inactive call. Results filed as inconclusive are left out. A call without a number means that no potency is given here. Active and inactive are the calls of the source. Calls come from the whole dose curve; as a rule, active = well fitted curve in the direction sought with a large enough effect; inconclusive = small, poorly fitted or top-dose-only effect, or another doubt; inactive = no such curve, though single readings can be large; an effect the other way counts as inactive or inconclusive.
# How the values were obtained:
# [1] = HEK-293 Cancer Cell Toxicity qHTS against the NCATS CANVASS Library (AID 1347355); note: nearly all actives have a fitted effect of over 65% in size; note: potency is the fitted concentration of half-maximal effect; for activity change, negative = cytotoxicity: series mostly up to about 46 µM; for outcome: series mostly up to about 46 µM
# In short: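 Luminescent ATP read-out (CellTiter-Glo, 15min at room temperature) measures survival after cells face an 11-point compound series for 72 hours at 37 degrees C/5% CO2.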
# [2] = HEK293 24hr Apoptosis Induction qHTS against the NCATS CANVASS Library (AID 1347359)
# In short: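 HEK293 cells (500/well, DMEM + 10% FBS) were exposed to compounds in an 11-point series for 24 hours at 37 degrees C, then caspase-3/7 activity was read by Caspase-Glo DEVD luciferase luminescence after 15 min.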
# [3] = test system: NAD(P)H diaphorase (Clostridium kluyveri); assay: Diaphorse counterscreen qHTS: Assay Interference Panel against the NCATS CANVASS Library (AID 1347362); note: potency is the fitted concentration of half-maximal effect
# In short: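 Clostridium kluyveri diaphorase in PBS with 0.01% Tween-20 was preincubated 15 min at room temperature in the dark with compounds (11-point series). Resorufin fluorescence (ex 525/20, em 598/25) was read 5 min after adding resazurin/NADH.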
# [4] = qHTS for ATAD5 Agonist screened against the NCATS CANVASS Library (AID 1347367);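 note: luciferase reporter driven by ATAD5 which rises upon DNA damage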; note: potency is the fitted concentration of half-maximal effect
# In short: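 Step one plated reporter cells and let them acclimate 5hr. Step two pinned compounds with MMS as positive and 0.46% DMSO as negative control. After 16hr incubation, fluorescence viability then luminescence were read.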
# [5] = qHTS for ATAD5 Antagonist screened against the NCATS CANVASS Library (AID 1347370); note: nearly all actives have a fitted effect of over 65% in size; note: potency is the fitted concentration of half-maximal effect;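 for activity change, negative = inhibition: HEK293T cells carrying an ATAD5 luciferase reporter co-treated with 10 µM 5-fluorouridine; series mostly up to about 46 µM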
# In short: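 HEK293T cells with stably integrated ATAD5-luciferase reporter, 2000/well, 5 h attachment; compounds plus 10 µM 5-fluorouridine, 16 h at 37 °C. Luciferase luminescence read, with CellTiter-Fluor viability read first.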
# [6] = J3T Cancer Cell Toxicity qHTS against the NCATS CANVASS Library (AID 1347371); note: potency is the fitted concentration of half-maximal effect;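 for activity change, negative = cytotoxicity: J3T is a canine glioma cancer cell line seeded at 500 cells per well; series mostly up to about 46 µM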
# In short: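 Cells plated at 500 per well, compounds pin-transferred, plates incubated 72 hr at 37C, then CellTiterGlo added and luminescence read to measure ATP content.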
# [7] = biological target: Nuclear receptor subfamily 1 group I member 3 (Homo sapiens) (UniProt Q14994); assay: qHTS for Constitutive Androstane Receptor (CAR) Agonist screened against the NCATS CANVASS Library (AID 1347373);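 note: every well also contained 1.5 µM PK11195 alongside the test compound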; note: potency is the fitted concentration of half-maximal effect
# Chain of Nuclear receptor subfamily 1 group I member 3 (Homo sapiens) (Q14994 whole entry, looked up): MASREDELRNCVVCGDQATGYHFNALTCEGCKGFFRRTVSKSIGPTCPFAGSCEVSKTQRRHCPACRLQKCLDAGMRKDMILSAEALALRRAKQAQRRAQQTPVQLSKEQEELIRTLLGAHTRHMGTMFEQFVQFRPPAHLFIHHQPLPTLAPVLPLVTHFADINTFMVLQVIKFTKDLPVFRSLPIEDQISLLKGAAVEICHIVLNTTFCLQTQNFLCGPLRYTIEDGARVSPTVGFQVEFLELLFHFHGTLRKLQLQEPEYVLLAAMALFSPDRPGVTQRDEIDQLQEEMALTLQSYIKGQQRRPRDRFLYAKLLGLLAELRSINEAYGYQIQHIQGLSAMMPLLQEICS
# In short: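 HepG2-hCAR-CYP2B6 cells, 2500/well, attached 4hr; cpd + PK11195 1.5uM final; 24hr 37C 5% CO2. CellTiter-Fluor viability read, then ONE-Glo luminescence for CAR activation.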
# [8] = qHTS for H2AX Agonists against the NCATS CANVASS Library (AID 1347378);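 note: phospho-H2AX S139 level in CHO-K1 lysates by TR-FRET emission ratio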
# In short: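 Following overnight seeding, CHO-K1 cells are incubated with a concentration series of compound for 3 hr at 37C (final DMSO 0.76%). Cells are then lysed, detection antibodies added, and emission ratio 665/620 nm recorded after 24 hr at room temperature.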
# [9] = qHTS assay for small molecule disruptors of mitochondrial membrane potential screened against the NCATS CANVASS Library (AID 1347389); note: nearly all actives have a fitted effect of over 60% in size; note: potency is the fitted concentration of half-maximal effect
# In short: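 HepG2, 2,000 cells/well, attached overnight; compound 1 hr, 37C, 5% CO2; Mito-MPS dye 30 min, 37C; fluorescence 535 nm (monomer) and 590 nm (aggregate); decreased 590/535 ratio = depolarization.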
# [10] = qHTS for activators of dead-cell proteases activity screened against the NCATS CANVASS Library (AID 1347392);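 note: luminescence from protease leaking out of membrane-damaged cells cleaving impermeant substrate; rising signal means more cytotoxicity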
# In short: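 HepG2 cells (2000/well) attached 18 h at 37C, then exposed 5 h to compounds (11-point qHTS). Dead-cell protease activity read as luminescence from cell-impermeant AAF-aminoluciferin substrate after 15 min at room temperature.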
# [11] = HPAF-II 24hr Apoptosis Induction qHTS against the NCATS CANVASS Library (AID 1347356)
# In short: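 Luminescent caspase-3/7 signal (DEVD substrate, Caspase-Glo) served as read-out, taken 15 min after reagent addition to HPAF-II cells exposed 24 h to compounds.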
# [12] = HEK293 18hr Apoptosis Induction qHTS against the NCATS CANVASS Library (AID 1347357)
# In short: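 Luminescent caspase-3/7 signal is measured in HEK293 cells exposed for 18 hours to an 11-point concentration series; doxorubicin serves as the plate control.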
# [13] = HPAF-II 12hr Apoptosis Induction qHTS against the NCATS CANVASS Library (AID 1347358)
# In short: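 500 HPAF-II cells/well; cmpds 11-pt; 12 hr, 37 degrees C/5% CO2; Caspase-Glo 3/7 added, 15 min RT dark; luminescence read. Doxorubicin titration as control.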
# [14] = HPAF-II 18hr Apoptosis Induction qHTS against the NCATS CANVASS Library (AID 1347360)
# In short: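 Apoptosis was scored as caspase-3/7 activity in HPAF-II pancreatic cancer cells treated 18 hours with an 11-point concentration series.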
# [15] = SDT Cancer Cell Toxicity qHTS against the NCATS CANVASS Library (AID 1347365); note: nearly all actives have a fitted effect of over 60% in size; note: potency is the fitted concentration of half-maximal effect;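 for activity change, negative = cytotoxicity: SDT canine glioma cells 500 per well in 1536 well plates; series mostly up to about 46 µM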
# In short: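 qHTS, SDT dog glioma line, 500 cells/well; cpds 11 pts; 72 hr, 37C, 5% CO2; CellTiterGlo ATP luminescence.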
# [16] = MCF7 Cancer Cell Toxicity qHTS against the NCATS CANVASS Library (AID 1347369); note: potency is the fitted concentration of half-maximal effect; for activity change, negative = cytotoxicity: series mostly up to about 46 µM
# In short: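 Cytotoxicity is measured by ATP content: MCF7 cells at 500 per well receive an 11-point compound series and, after 72 hr at 37C, are lysed with CellTiterGlo for luminescence.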
# [17] = qHTS for Hypoxia signaling pathway (HIF-1) agonists against the NCATS CANVASS Library (AID 1347375)
# In short: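 ME-180 HRE-bla reporter cells; 2,000/well, 0.5% dialyzed FBS; cpd added after 5 h, 17 h 37C/5% CO2; CCF4-AM 2 h RT; FRET 460/530 nm; CellTiter-Glo viability same wells, 30 min.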
# [18] = qHTS for Inflammasome Signaling Inhibitors: IL-1-beta AlphaLISA screen against the NCATS CANVASS Library (AID 1347379);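 note: human THP-1 cells primed with LPS then triggered with ATP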;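 for activity change, negative = inhibition: secreted IL-1B measured as AlphaLISA emission at 615 nm; lower signal means less IL-1B release which is the wanted effect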;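 for potency: secreted IL-1B measured as AlphaLISA emission at 615 nm; potency is the fitted concentration of half-maximal effect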
# In short: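 THP-1 cells pretreated 1 hr with compound (up to 57.5 uM final), then stimulated with LPS (250 ng/mL final) and ATP (1.25 mM final). Secreted IL-1B measured by AlphaLISA after 16 hr; glyburide as positive control.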
# [19] = qHTS for Activators of p53 Stress Response Pathway screened against the NCATS CANVASS Library (AID 1347388)
# In short: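 p53RE-bla HCT-116 cells (4000/well) were plated 5 h at 37C, exposed to compounds for 16 h at 37C over an 11-point concentration series, then loaded with CCF4 for 2 h at room temperature; 460/530 nm emission ratio read.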
# [20] = qHTS for inhibitors of Wild type Zika virus screened against the NCATS CANVASS Library (AID 1347396);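 note: ATP luminescence of surviving cells so rescue from viral cell killing; series mostly up to about 46 µM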
# In short: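 Vero 766 (African green monkey) cells, 1000 per well, attached overnight, then compounds were added in an 11-point series before wild-type Zika virus infection. After 72 h at 37C, cell viability was read as CellTiter Glo luminescence.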
smiles,measurement,setting,value
COc1cc(O)c(C(=O)[C@@H]2[C@H](CC=C(C)C)C(C)=CC[C@H]2c2ccccc2)c(O)c1,Potency,[1],20.9 µM (active)
same,Potency,[2],inactive
same,Potency,[3],inactive
same,Potency,[4],inactive
same,Potency,[5],inactive
same,Potency,[6],inactive
same,Potency,[7],inactive
same,Potency,[8],inactive
same,Potency,[9],4.67 µM (active)
same,Potency,[10],inactive
COC12OC1(C13OC1(OC)C(=O)c1cc4cc(C)oc(=O)c4c(O)c1C3O)C(O)c1c(cc3cc(C)oc(=O)c3c1O)C2=O (configuration not stated),Potency,[1],inactive
same,outcome,[11],inactive
same,Potency,[12],inactive
same,Potency,[13],inactive
same,Potency,[2],inactive
same,Potency,[14],inactive
same,Potency,[3],inactive
same,Potency,[15],inactive
same,Potency,[4],inactive
same,Potency,[16],inactive
same,Potency,[5],inactive
same,Potency,[6],inactive
same,Potency,[7],inactive
same,outcome,[17],inactive
same,Potency,[8],inactive
same,Potency,[18],inactive
same,Potency,[19],inactive
same,Potency,[9],inactive
same,Potency,[10],inactive
COc1cc2c(c(O)c1O)C(=O)c1c(coc1C)C2=O,Potency,[1],9.35 µM (active)
same,outcome,[11],inactive
same,Potency,[12],inactive
same,Potency,[13],inactive
same,Potency,[2],inactive
same,Potency,[14],inactive
same,Potency,[3],4.31 µM (active)
same,Potency,[15],14.8 µM (active)
same,Potency,[4],inactive
same,Potency,[16],7.39 µM (active)
same,Potency,[5],inactive
same,Potency,[6],26.4 µM (active)
same,outcome,[17],inactive
same,Potency,[18],24.3 µM (active)
same,Potency,[9],10.5 µM (active)
same,Potency,[10],inactive
same,outcome,[20],inactive
CCC(=O)CCCCC[C@@H]1NC(=O)[C@H]2CCCCN2C(=O)[C@H](C(C)C)NC(=O)[C@H](Cc2cn(OC)c3ccccc23)NC1=O,Potency,[1],5.26 µM (active)
same,outcome,[11],inactive
same,Potency,[12],inactive
same,Potency,[13],inactive
same,Potency,[2],inactive
same,Potency,[14],inactive
same,Potency,[3],inactive
same,Potency,[15],7.43 µM (active)
same,Potency,[4],3.31 µM (active)
same,Potency,[5],inactive
same,Potency,[6],11.8 µM (active)
same,Potency,[7],inactive
same,outcome,[17],inactive
same,Potency,[9],inactive
same,Potency,[10],inactive
Cc1cc(C)c(O)c(C(=O)CC2CC(=O)NC(=O)C2)c1,Potency,[1],3.72 µM (active)
same,outcome,[11],inactive
same,Potency,[12],inactive
same,Potency,[13],inactive
same,Potency,[2],inactive
same,Potency,[14],inactive
same,Potency,[3],inactive
same,Potency,[15],1.32 µM (active)
same,Potency,[4],inactive
same,Potency,[5],4.67 µM (active)
same,Potency,[7],inactive
same,outcome,[17],inactive
same,Potency,[18],inactive
same,Potency,[19],inactive
same,Potency,[9],inactive
same,Potency,[10],inactive
same,outcome,[20],inactive
C=C[C@]1(C)CC[C@@H]([C@H](C)C(=O)CC=C(C)C)O1,Potency,[1],inactive
same,outcome,[11],inactive
same,Potency,[12],inactive
same,Potency,[13],inactive
same,Potency,[2],inactive
same,Potency,[14],inactive
same,Potency,[3],inactive
same,Potency,[15],inactive
same,Potency,[4],inactive
same,Potency,[16],inactive
same,Potency,[5],inactive
same,Potency,[6],inactive
same,Potency,[7],inactive
same,outcome,[17],inactive
same,Potency,[8],inactive
same,Potency,[18],inactive
same,Potency,[19],inactive
same,Potency,[9],inactive
same,Potency,[10],inactive
same,outcome,[20],inactive
COc1ccc([C@@H]2CC(=O)c3c(cc(O)c(C/C=C(\C)CCC=C(C)C)c3O)O2)cc1,"activity change, negative = cytotoxicity",[1],-14.6% [at 9.19 µM]
same,caspase activation,[11],3.45% [at 9.19 µM]
same,caspase activation,[12],0.682% [at 9.19 µM]
same,caspase activation,[13],1.72% [at 9.19 µM]
same,activation,[2],2.74% [at 9.19 µM]
same,caspase activation,[14],-1.9% [at 9.19 µM]
same,"activity change, negative = inhibition",[3],-4.24% [at 11.5 µM]
same,"activity change, negative = cytotoxicity",[15],0.771% [at 9.19 µM]
same,activation,[4],-1.01% [at 9.19 µM]
same,"activity change, negative = cytotoxicity",[16],-4.45% [at 9.17 µM]
same,"activity change, negative = inhibition",[5],-0.0168% [at 9.19 µM]
same,outcome,[6],inactive [at 9.19 µM]
same,Potency,[7],3.05 µM (active)
same,activation,[17],1.16% [at 7.64 µM]
same,activation,[8],3.21% [at 15.3 µM]
same,outcome,[18],inactive [at 11.5 µM]
same,activation,[19],21.1% [at 9.19 µM]
same,Potency,[9],3.84 µM (active)
same,activation (cytotoxicity),[10],-1.61% [at 9.19 µM]
CN1CC[C@@]2([C@@]34CCN(C)[C@@H]3Nc3ccccc34)c3ccccc3N[C@@H]12,Potency,[1],inactive
same,outcome,[11],inactive
same,Potency,[12],inactive
same,Potency,[13],inactive
same,Potency,[2],inactive
same,Potency,[14],inactive
same,Potency,[3],inactive
same,Potency,[4],inactive
same,Potency,[16],inactive
same,Potency,[5],inactive
same,Potency,[6],inactive
same,Potency,[7],inactive
same,outcome,[17],inactive
same,Potency,[8],inactive
same,Potency,[18],inactive
same,Potency,[19],inactive
same,Potency,[9],inactive
same,Potency,[10],inactive
same,outcome,[20],inactive
CN1CC[C@]23c4ccccc4N[C@H]1[C@]21CCN(C)[C@H]3Nc2ccccc21,Potency,[1],inactive
same,outcome,[11],inactive
same,Potency,[12],inactive
same,Potency,[13],inactive
same,Potency,[2],inactive
same,Potency,[14],inactive
same,Potency,[3],inactive
same,Potency,[15],inactive
same,Potency,[4],inactive
same,Potency,[16],inactive
same,Potency,[5],inactive
same,Potency,[6],inactive
same,Potency,[7],inactive
same,Potency,[8],inactive
same,Potency,[18],inactive
same,Potency,[19],inactive
same,Potency,[9],inactive
same,Potency,[10],inactive
same,outcome,[20],inactive
CCC(=O)N[C@@H](C[C@H](C)C(Cl)(Cl)Cl)C(=O)N1C(=O)C=C(OC)[C@@H]1C[C@H](C)CCl,Potency,[1],inactive
same,outcome,[11],inactive
same,Potency,[12],inactive
same,Potency,[2],inactive
same,Potency,[14],inactive
same,Potency,[3],inactive
same,Potency,[15],inactive
same,Potency,[4],inactive
same,Potency,[16],inactive
same,Potency,[5],inactive
same,Potency,[6],inactive
same,Potency,[7],inactive
same,Potency,[8],inactive
same,Potency,[18],inactive
same,outcome,[20],inactive
C/C1=C/[C@@H](C)[C@H](O)[C@@H](O)/C=C/CC/C=C/C(=O)O[C@@H]1[C@H](C)C(=O)/C=C/CC1CC(=O)NC(=O)C1,outcome,[11],inactive
same,Potency,[12],inactive
same,Potency,[13],inactive
same,Potency,[2],inactive
same,Potency,[14],inactive
same,Potency,[3],inactive
same,Potency,[15],18.7 µM (active)
same,Potency,[4],inactive
same,Potency,[16],inactive
same,Potency,[7],inactive
same,outcome,[17],inactive
same,Potency,[8],inactive
same,Potency,[18],inactive
same,Potency,[19],inactive
same,Potency,[9],inactive
same,Potency,[10],inactive
same,outcome,[20],inactive
